TDP1 block: qHTS Assay for Inhibitors of Tyrosyl-DNA Phosphodiesterase (TDP1); Tyrosyl-DNA phosphodiesterase 1 (Homo sapiens), Q9NUW8; recombinant TDP1, AlphaScreen DNA substrate cleavage; AID 485290, 2010; actives 0.28% (n = 350,000); Potency, µM (series often up to 130 µM), inactives show at the top dose activity change, negative = inhibition, usual class: inhibitors; also: potency is read from the fitted curve at half-maximal effect; nearly all actives have a fitted effect of over 40% in size
Target sequence (Q9NUW8 whole entry, looked up): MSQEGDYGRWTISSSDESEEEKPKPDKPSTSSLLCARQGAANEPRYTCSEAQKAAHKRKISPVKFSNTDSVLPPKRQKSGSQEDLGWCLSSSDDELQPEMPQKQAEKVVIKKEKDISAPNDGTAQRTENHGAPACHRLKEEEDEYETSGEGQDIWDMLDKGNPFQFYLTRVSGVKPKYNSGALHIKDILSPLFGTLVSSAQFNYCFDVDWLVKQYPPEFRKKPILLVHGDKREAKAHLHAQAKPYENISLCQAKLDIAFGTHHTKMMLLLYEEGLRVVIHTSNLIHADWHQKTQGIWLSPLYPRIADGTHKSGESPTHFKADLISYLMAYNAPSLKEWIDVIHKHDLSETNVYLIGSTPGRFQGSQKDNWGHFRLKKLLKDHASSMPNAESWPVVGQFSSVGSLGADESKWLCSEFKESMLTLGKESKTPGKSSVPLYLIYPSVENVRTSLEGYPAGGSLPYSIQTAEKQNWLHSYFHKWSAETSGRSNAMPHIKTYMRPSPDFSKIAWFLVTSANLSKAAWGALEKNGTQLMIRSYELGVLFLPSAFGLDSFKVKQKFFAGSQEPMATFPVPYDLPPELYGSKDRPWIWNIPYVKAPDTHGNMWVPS
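Signal: AlphaScreen proximity between streptavidin donor and anti-FITC acceptor beads on intact substrate. Reaction: Tdp1 1 nM, substrate 15 nM final, 5 min RT after 15 min compound preincubation.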
IL-1B inflam inh: qHTS for Inhibitors of Inflammasome Signaling: IL-1-beta AlphaLISA Primary Screen | THP-1 LPS/ATP IL-1B secretion, AlphaLISA, 16 h; hits give low values | activity change, % at 57.5 µM | actives 4.7% (n = 360,000) | AID 743279, 2014; in the data active = activity change below about -50%; inconclusive = mostly about -30% to -49%
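THP-1 cells pretreated 1 hr with compounds (up to 57.5 uM final), then stimulated with LPS (250 ng/mL final) plus ATP (1.25 mM final); secreted IL-1B measured by AlphaLISA after 16 hr, decreased signal indicating inhibition.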
TDP1 cell CPT: qHTS for Inhibitors of human tyrosyl-DNA phosphodiesterase 1 (TDP1): qHTS in cells in presence of CPT; actives 12% (n = 420,000); AID 686979, 2013; Potency, µM (titrated, usually from 46.2 µM), for inactives: at the top dose activity change, negative = growth inhibition, hits mostly inhibitors; chicken DT40 Tdp1-/-;hTDP1 cells + 20 nM CPT, ATP luminescence, 48 h; also: potency is read from the fitted curve at half-maximal effect; nearly all actives have a fitted effect of over 55% in size
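Chicken DT40 Tdp1-/- cells stably complemented with human TDP1 were seeded at 400 cells/well in medium containing 20 nM camptothecin, exposed to pin-transferred compounds, and grown at 37 °C for at least 48 hr. Viability was read as ATP luminescence.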
TDP1 cell noCPT: qHTS for Inhibitors of human tyrosyl-DNA phosphodiesterase 1 (TDP1): qHTS in cells in absence of CPT. actives 15% (n = 420,000). DT40 Tdp1-/- hTDP1 cells, no CPT, ATP luminescence, 48 h. Potency, µM (highest dose often 46.2 µM), for the others: at the highest dose activity change, negative = growth inhibition, usual class: inhibitors; also: potency is read from the fitted curve at half-maximal effect; nearly all actives have a fitted effect of over 55% in size
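Luminescent ATP content (CellTiter-Glo) served as the growth readout. Knockout chicken DT40 cells expressing human TDP1 were exposed to compounds without camptothecin for a minimum 48 hr at 37 °C.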
Giardia killer: Small Molecules that selectively kill Giardia lamblia: qHTS | Giardia lamblia trophozoite viability | activity change, % at 7.66 µM, hits read low | actives 0.15% (n = 340,000) | AID 540267, 2011; in the data active = activity change below about -80%; inconclusive = between about -30% and that limit;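 also: parasites exposed to compound for two days anaerobically before the ATP read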
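Luminescent ATP signal served as the viability read-out, measured 15-30 min after adding ATP detection reagent to trophozoites that had been incubated with compounds for 48 hrs at 37 deg C anaerobically at 100 cells/well.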
ELG1 repair inh: qHTS screen for small molecules that inhibit ELG1-dependent DNA repair in human embryonic kidney (HEK293T) cells expressing luciferase-tagged ELG1; Potency, µM (titrated, usually from 46.1 µM), inactives show at the highest dose activity change, negative = inhibition, actives largely listed as inhibitors; HEK293T ELG1-luciferase reporter, luminescence, 16 h; DNA damage induced by 5-fluorouridine; actives 2.3% (n = 330,000); also: potency is read from the fitted curve at half-maximal effect; nearly all actives have a fitted effect of over 55% in size
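Cells (2,000 per well) received 5-fluorouridine plus test compound or DMSO and were incubated 16 hr at 37 °C, 5% CO2. Luciferase activity was read by luminescence 30 min after ONE-Glo addition; signal suppression marked inhibition of damage-induced ELG1 function.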
* marks the source's active call; other numbers are inactive results; i = inactive; u = inconclusive; x = no result shown; ! = a repeat was not active; [ ] = dose if it differs, or a comment. An excerpt weighted towards active compounds, which were near 19% of everything screened. Unless noted, calls follow the shape of the dose curve; as a rule, active = well fitted curve in the direction sought with a large enough effect; inconclusive = small, poorly fitted or top-dose-only effect, or another doubt; inactive = no such curve, though single readings can be large; an effect the other way counts as inactive or inconclusive. % is scaled to controls: 0 for no effect and ±100 for the full control effect.

SMILES	TDP1 block	IL-1B inflam inh	TDP1 cell CPT	TDP1 cell noCPT	Giardia killer	ELG1 repair inh
CSc1ccc(CCNC(=O)CCc2nnc3ccc(N4CCOCC4)nn23)cc1	x	-1	-19%	-14%	15	20%
CCOc1cc(N2CCOCC2)c(OCC)cc1NC(=O)Cc1ccccc1OC	7%	-12	16µM*	18µM*	22	u
Cc1c(NC(=S)N/N=C\c2ccccc2O)c(=O)n(-c2ccccc2)n1C	7%	68	u	21µM*	0	u
O=C1C(CN2CCCC2)CCCC1CN1CCCC1 (stereo unspecified)	x	-8	0.52µM*	0.52µM*	5	x
COc1ccc(C)cc1NC(=O)CSc1nc2ccccc2nc1N1CCCCC1	x	-14	u	u	-6	u
Clc1ccc(Cn2nnc3ccccc32)cc1	u	7	-6%	-2%	3	2%
COc1ccc(NC(=O)NCc2c(-n3cccc3)sc3c2CCCC3)c(OC)c1	9%	x	u	u	x	x
CC(=O)OC/C=C(C)/C=C/C=C(C)/C=C/C1=C(C)CCCC1(C)C	1%	x	u	23µM*!	x	x
Cc1ccc(C)c(S(=O)(=O)Nc2cc(SCC(=O)O)c(O)c3ccccc23)c1	5%	-98*	5.8µM*	6.5µM*	11	u
Cc1noc(C)c1C(=O)N1CCC2(CCCN(c3ccccn3)C2)CC1	x	x	-2%	u	x	x
CCOC(=O)N1CCN(C(=O)CNC(=O)c2nn(-c3ccc(OC)cc3)c(=O)c3ccccc23)CC1	7%	2	u	u	-10	-5%
Cc1nc(Cl)sc1C(=O)Nc1ccc(C(F)(F)F)cc1	x	-65*	-21%	-8%	-22	9%
COc1ccc(S(=O)(=O)Nc2ccc3c(c2)OCCO3)cc1Cl	0%	9	23µM*	u	-2	-10%
CSCCC(NC=O)C(=O)NC(C)C(=O)O (stereo unspecified)	x	-22	2.9µM*	0.65µM*	0	x
COc1cccc(NC(=O)c2sc3nc(C)c(C(=O)Nc4ccc(Cl)cc4)c(-c4ccc(Br)cc4)c3c2N)c1	3%	x	u	7.3µM*	x	x
Cc1ccc(CCNC(=O)c2cc3c(s2)-c2ccccc2OC3)cc1	40µM*	x	u	u	-1	x
CCN(CC)CCN(C(=O)CN1C(=O)CCC1=O)c1nc2cc3c(cc2s1)OCO3	3%	-16	-16%	-17%	-5	13%
COc1ccc(C(C(=O)NC2CCCC2)N(C(=O)c2snc(-c3ccc(F)cc3)c2N)c2ccccc2)cc1 (stereo unspecified)	1%	14	15µM*	21µM*	5	21%
CC1COCC(C)N1C1=C(Cl)C(=O)c2ccccc2C1=O (stereo unspecified)	x	u	0.65µM*	1.5µM*	16	x
CCS(=O)(=O)N1CCN(c2nc(-c3ccccc3)cs2)CC1	1%	0	-1%	-27%	-9	u
